# This is one part of a sample in which the strongest signals are shown more often than they occur.
# Columns and labels:
# Test in all cases: glycan array binding signal (z-score within array); higher = stronger binding
# Conditions in all cases: glycan notation: IUPAC condensed, linker removed
# [1] = molecular target: Fuc(a1-2)Gal(b1-3)GlcNAc(b1-3)Gal(b1-4)Glc
# Method in brief: (§1)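 From the Consortium for Functional Glycomics database, 3228 arrays were curated, keeping only those whose protein sequence was available. Binding is given as a within-array Z-score averaged across arrays sharing a protein sequence and across linkers. Negative Z-scores can be read as non-binding.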
# [2] = molecular target: Fuc(a1-2)[Gal(a1-3)]Gal(b1-3)GlcNAc
# Method in brief: as §1
# [3] = molecular target: Fuc(a1-2)[Gal(a1-3)]Gal(b1-4)Glc
# Method in brief: as §1
# Gal(b1-3)Gal(b1-4)GlcNAc = molecular target: Gal(b1-3)Gal(b1-4)GlcNAc
# Method in brief: as §1
# Gal(b1-3)GalNAc = molecular target: Gal(b1-3)GalNAc
# Method in brief: as §1
# [4] = molecular target: Gal(b1-4)GalNAc(b1-3)[Fuc(a1-2)]Gal(b1-4)GlcNAc
# Method in brief: as §1
# [5] = molecular target: Gal(b1-4)GlcNAc(b1-3)Gal(b1-4)GlcNAc
# Method in brief: as §1
# Gal3S(b1-3)GlcNAc = molecular target: Gal3S(b1-3)GlcNAc
# Method in brief: as §1
# Gal6S(b1-4)Glc6S = molecular target: Gal6S(b1-4)Glc6S
# Method in brief: as §1
# Gal6S(b1-4)GlcNAc = molecular target: Gal6S(b1-4)GlcNAc
# Method in brief: as §1
# GalNAc(b1-3)Gal = molecular target: GalNAc(b1-3)Gal
# Method in brief: as §1
# GlcNAc(b1-4)GlcNAc = molecular target: GlcNAc(b1-4)GlcNAc
# Method in brief: as §1
# Man(a1-2)Man(a1-3)Man = molecular target: Man(a1-2)Man(a1-3)Man
# Method in brief: as §1
# [6] = molecular target: Man(a1-2)Man(a1-3)[Man(a1-2)Man(a1-6)]Man(a1-6)[Man(a1-2)Man(a1-2)Man(a1-3)]Man(b1-4)GlcNAc(b1-4)GlcNAc
# Method in brief: as §1
# [7] = molecular target: Neu5Ac(a2-3)Gal(b1-3)GlcNAc
# Method in brief: as §1
# [8] = molecular target: Neu5Ac(a2-3)Gal(b1-3)GlcNAc(b1-3)Gal(b1-3)GlcNAc
# Method in brief: as §1
# [9] = molecular target: Neu5Ac(a2-3)Gal(b1-3)[Fuc(a1-4)]GlcNAc
# Method in brief: as §1
# [10] = molecular target: Neu5Ac(a2-3)Gal(b1-3)[Neu5Ac(a2-3)Gal(b1-4)]GlcNAc
# Method in brief: as §1
# [11] = molecular target: Neu5Ac(a2-3)Gal(b1-4)GlcNAc(b1-3)Gal(b1-4)GlcNAc(b1-3)Gal(b1-4)GlcNAc
# Method in brief: as §1
# [12] = molecular target: Neu5Ac(a2-3)Gal(b1-4)GlcNAc(b1-3)Gal(b1-4)[Fuc(a1-3)]GlcNAc
# Method in brief: as §1
# [13] = molecular target: Neu5Ac(a2-3)Gal6S(b1-4)[Fuc(a1-3)]GlcNAc
# Method in brief: as §1
# Neu5Ac(a2-3)GalNAc = molecular target: Neu5Ac(a2-3)GalNAc
# Method in brief: as §1
# [14] = molecular target: Neu5Ac(a2-6)Gal(b1-4)GlcNAc
# Method in brief: as §1
# [15] = molecular target: Neu5Ac(a2-6)Gal(b1-4)GlcNAc(b1-2)Man(a1-6)[GlcNAc(b1-2)Man(a1-3)]Man(b1-4)GlcNAc(b1-4)GlcNAc
# Method in brief: as §1
# [16] = molecular target: Neu5Ac(a2-6)Gal(b1-4)GlcNAc(b1-3)Gal(b1-4)GlcNAc
# Method in brief: as §1
# Neu5Gc(a2-6)GalNAc = molecular target: Neu5Gc(a2-6)GalNAc
# Method in brief: as §1
binder,measurement,setting,value
"mLPHN-1 (Mus musculus), Q80TR1 (protein) MARLAAALWSLCVTTVLVTSATQGLSRAGLPFGLMRRELACEGYPIELRCPGSDVIMVENANYGRTDDKICDADPFQMENVQCYLPDAFKIMSQRCNNRTQCVVVAGSDAFPDPCPGTYKYLEVQYDCVPYIFVCPGTLQKVLEPTSTHESEHQSGAWCKDPLQAGDRIYVMPWIPYRTDTLTEYASWEDYVAARHTTTYRLPNRVDGTGFVVYDGAVFYNKERTRNIVKYDLRTRIKSGETVINTANYHDTSPYRWGGKTDIDLAVDENGLWVIYATEGNNGRLVVSQLNPYTLRFEGTWETGYDKRSASNAFMVCGVLYVLRSVYVDDDSEAAGNRVDYAFNTNANREEPVSLAFPNPYQFVSSVDYNPRDNQLYVWNNYFVVRYSLEFGPPDPSAGPATSPPLSTTTTARPTPLTSTASPAATTPLRRAPLTTHPVGAINQLGPDLPPATAPAPSTRRPPAPNLHVSPELFCEPREVRRVQWPATQQGMLVERPCPKGTRGIASFQCLPALGLWNPRGPDLSNCTSPWVNQVAQKIKSGENAANIASELARHTRGSIYAGDVSSSVKLMEQLLDILDAQLQALRPIERESAGKNYNKMHKRERTCKDYIKAVVETVDNLLRPEALESWKDMNATEQVHTATMLLDVLEEGAFLLADNVREPARFLAAKQNVVLEVTVLNTEGQVQELVFPQEYPSENSIQLSANTIKQNSRNGVVKVVFILYNNLGLFLSTENATVKLAGEAGTGGPGGASLVVNSQVIAASINKESSRVFLMDPVIFTVAHLEAKNHFNANCSFWNYSERSMLGYWSTQGCRLVESNKTHTTCACSHLTNFAVLMAHREIYQGRINELLLSVITWVGIVISLVCLAICISTFCFLRGLQTDRNTIHKNLCINLFLAELLFLVGIDKTQYEVACPIFAGLLHYFFLAAFSWLCLEGVHLYLLLVEVFESEYSRTKYYYLGGYCFPALVVGIAAAIDYRSYGTEKACWLRVDNYFIWSFIGPVSFVIVVNLVFLMVTLHKMIRSSSVLKPDSSRLDNIKSWALGAIALLFLLGLTWAFGLLFINKESVVMAYLFTTFNAFQGVFIFVFHCALQKKVHKEYSKCLRHSYCCIRSPPGGTHGSLKTSAMRSNTRYYTGTQSRIRRMWNDTVRKQTESSFMAGDINSTPTLNRGTMGNHLLTNPVLQPRGGTSPYNTLIAESVGFNPSSPPVFNSPGSYREPKHPLGGREACGMDTLPLNGNFNNSYSLRSGDFPPGDGGPEPPRGRNLADAAAFEKMIISELVHNNLRGASGGAKGPPPEPPVPPVPGVSEDEAGGPGSADRAEIELLYKALEEPLLLPRAQSVLYQSDLDESESCTAEDGATSRPLSSPPGRDSLYASGANLRDSPSYPDSSPEGPNEALPPPPPAPPGPPEIYYTSRPPALVARNPLQGYYQVRRPSHEGYLAAPSLEGPGPDGDGQMQLVTSL",glycan array binding signal (z-score),[1],0.213
same,glycan array binding signal (z-score),[2],15.8
same,glycan array binding signal (z-score),[3],-0.219
same,glycan array binding signal (z-score),Gal(b1-3)Gal(b1-4)GlcNAc,0.16
same,glycan array binding signal (z-score),Gal(b1-3)GalNAc,0.025
same,glycan array binding signal (z-score),[4],1.66
same,glycan array binding signal (z-score),[5],-0.105
same,glycan array binding signal (z-score),Gal3S(b1-3)GlcNAc,2.08
same,glycan array binding signal (z-score),Gal6S(b1-4)Glc6S,1.13
same,glycan array binding signal (z-score),Gal6S(b1-4)GlcNAc,1.27
same,glycan array binding signal (z-score),GalNAc(b1-3)Gal,0.793
same,glycan array binding signal (z-score),GlcNAc(b1-4)GlcNAc,-0.282
same,glycan array binding signal (z-score),Man(a1-2)Man(a1-3)Man,-0.173
same,glycan array binding signal (z-score),[6],0.551
same,glycan array binding signal (z-score),[7],0.014
same,glycan array binding signal (z-score),[8],-0.317
same,glycan array binding signal (z-score),[9],0
same,glycan array binding signal (z-score),[10],-0.26
same,glycan array binding signal (z-score),[11],-0.433
same,glycan array binding signal (z-score),[12],-0.402
same,glycan array binding signal (z-score),[13],-0.065
same,glycan array binding signal (z-score),Neu5Ac(a2-3)GalNAc,0.587
same,glycan array binding signal (z-score),[14],0.157
same,glycan array binding signal (z-score),[15],-0.261
same,glycan array binding signal (z-score),[16],-0.422
same,glycan array binding signal (z-score),Neu5Gc(a2-6)GalNAc,1.3

# Reference: the supplement of paper PMC8728848
